Source: PubChem
Only some compounds are listed: those with a hit (about 4.1% of all), similar ones and a draw of the others.
MIN6 prolif: MIN6 beta-cell proliferation induction; MIN6 cells proliferation, ATPlite luminescence, 48 h; cells starved in 0.2% serum; 100% = growth in 10% serum; proliferation, % at 10 µM; 330,000 tested, 0.29% active; AID 2380;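 active = compounds whose signal lies at least 3.5 SD above the mean of all wells on their plate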;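 also: 0% = DMSO-treated cells in low-serum medium and 100% = 10% serum control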
NR3A LBD binder: modulators (binders) of human NR3A ligand-binding domain. Tm shift relative to glycine control, % at 25 µM. 340,000 tested, 2.5% active. NR3A LBD differential scanning fluorimetry, Tm shift; 0% = protein alone, 100% = glycine-bound protein. AID 1259313;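 active = melting temperature shift of at least 10% of the positive control shift, at one fixed dose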
pCIP destab: compounds decreasing mouse p/CIP protein stability; F442A p/CIP-EGFP cells, EGFP fluorescence, 16 h; decrease of EGFP signal, % at 10 µM; 290,000 tested, 0.01% active;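 active = EGFP signal decrease of at least 30% at 10 µM or well 3 SD below plate mean, unless failing retest; inactive = the rest, including hits failing retest or dose response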
MPTP block: inhibitors of mitochondrial permeability transition pore; 360,000 tested, 1.4% active; inhibition, % at 10 µM; isolated mouse mitochondria, Ca2+ swelling absorbance, 30 min; AID 602449;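 active = inhibition of 50% or more, scaled per plate between neutral and stimulator controls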;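 also: 0% = DMSO wells given calcium and 100% = 1 mM EGTA wells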
FAS TE block: blocks the thioesterase domain of human fatty acid synthase; P49327; recombinant FAS-TE, OMFH fluorogenic substrate, fluorescence endpoint; inhibition, % at 15 µM; 360,000 tested, 0.67% active; AID 602261;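 active = compounds whose normalised, plate-corrected inhibition of enzyme fluorescence in the single-dose primary screen is 50% or more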;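 also: 0% = DMSO with enzyme and 100% = substrate without enzyme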
Rh123 counter: Rhodamine 123 counter-screen of mitochondrial pore hits | shares compounds with MPTP block | isolated mitochondria, membrane potential, Rhodamine 123 fluorescence | inhibition, % at 10 µM | 5,000 tested, 78% active; in the data active = inhibition above about 22%;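 also: 0% = DMSO vehicle and 100% = positive control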
MPTP abs DR: dose response confirmation of mitochondrial permeability transition pore inhibitors; shares compounds with MPTP block; isolated mitochondria swelling, absorbance; IC50, µM; 780 tested, 58% active; AID 651561; in the data active = IC50 below about 20 µM
MPTP cs DR: counter-screen for mitochondrial permeability transition pore inhibitors, dose response; shares compounds with MPTP block; isolated mitochondria counterscreen, fluorescence read-out; IC50, µM; 780 tested, 49% active; AID 651564; in the data active = IC50 below about 80 µM
Starred values were filed as active, the others as inactive; i = inactive; . = not tested or not shown.

SMILES	MIN6 prolif	NR3A LBD binder	pCIP destab	MPTP block	FAS TE block	Rh123 counter	others
CCOc1ccc(NC(=O)c2cccc(-n3cnnn3)c2)cc1	-1	-11	4	0	12	.
C[C@H](NC(=O)[C@@H]1CCCN1C(=O)[C@@H]1CCCN1)c1ccccc1	.	.	.	0	-12	.
O=C(O)C[C@H]1c2cc(F)ccc2S(=O)(=O)N1Cc1ccccc1	-3	-4	.	-1	-6	.
O=C(CN1C(=O)c2cccc([N+](=O)[O-])c2C1=O)NNC(=O)c1ccc(F)cc1	-1	0	.	0	-8	.
COc1cc(C2C3C(=O)N(c4ccccc4)C(=O)C3ON2c2ccccc2)cc(OC)c1OC (stereo not given)	-2	2	-14	-2	2	.
Cc1nc(SCc2nc3cc(Cl)c(F)cc3[nH]2)c2oc3ccccc3c2n1	-6	9	.	63*	20	80*
COc1ccccc1NS(=O)(=O)c1cccc(NC(=O)c2[nH]c(C)c(C(C)=O)c2C)c1	-1	-5	-12	66*	9	64*
CN(C)c1ccc(C(=N)Cc2ccc3ccccc3n2)cc1	.	.	.	0	-8	.
CCOc1ccc(-c2nc(CCl)cs2)cc1	-4	-1	-7	2	10	.
COc1ccc(N(CC(=O)N2CCN(c3ccccc3)CC2)S(=O)(=O)c2ccccc2)cc1	.	.	.	0	15	.
CC(C)(C)c1ccc(S(=O)(=O)NC(=O)C2(C)CCN2C(=O)Cc2ccc(-c3ccccc3)cc2)cc1 (stereo not given)	.	.	.	3	1	.
CC(C)(C)C(=O)NC(=S)NNC(=O)c1ccc(Cl)cc1Cl	-1	-3	-12	76*	-6	-5
Cc1ccc(NC(=O)Cn2c(=O)ccn(Cc3ccccc3)c2=O)cc1S(=O)(=O)N1CCOCC1	.	7	.	0	-1	.
CCCC1(c2ccccc2)NC(=O)N(CC(=O)Nc2ccc(N3CCOCC3)cc2)C1=O (stereo not given)	-4	3	.	0	-4	.
CN1/C(=C/c2cc[n+](C)c3ccccc23)C=Cc2ccccc21	.	0	-15	75*	3	59*
Cc1oc(-c2ccc(Cl)cc2)nc1CN1CCC(C(=O)N2CCN(Cc3ccccc3)CC2)CC1	-6	0	-7	57*	4	9	MPTP abs DR=i;MPTP cs DR=30*
CCC(C)NC(=O)c1cc(-c2ccccc2O)on1 (stereo not given)	0	7	-20	53*	-2	1	MPTP abs DR=i;MPTP cs DR=>80
CCc1cccc(NC(=O)Nc2ccc3c(c2)OCO3)c1	-3	1	2	59*	-6	76*
COc1ccc(OC)c(NC(=O)Nc2nc(CN(C)C)cs2)c1	.	.	.	1	-9	.
CCCCN(C(=O)CSc1nnc(-c2ccc(Cl)cc2)o1)c1c(N)n(CC(C)C)c(=O)[nH]c1=O	-2	0	.	0	-16	.
S=C(NCc1ccccc1)Nc1ccc(Oc2ccccc2)cc1	-5	12*	6	86*	25	87*
CCOc1ncccc1C(=O)Nc1cccc(S(=O)(=O)N2CCCCC2)c1	1	0	.	-1	17	.
CN(C(=O)c1cccc(NC(=O)Cc2cccc(NC(=O)C3CCCN(C(=O)C4CCCC4)C3)c2)c1)C1CC1 (stereo not given)	.	0	.	6	-6	.
Cc1ccc(C)c(OCC(O)CN2CCC(CN3C(=O)c4cccc5cccc(c45)C3=O)CC2)c1 (stereo not given)	-6	-4	-12	100*	-17	92*
COc1ccc(C2CCCN2C(=O)Nc2ccc(F)cc2)cc1OC (stereo not given)	-3	-2	2	-2	-6	.
SMILES	MIN6 prolif	NR3A LBD binder	pCIP destab	MPTP block	FAS TE block	Rh123 counter	others
CCCCCCc1cc2cc(C(=O)NC)c(=N)oc2cc1O	-5	-7	-5	96*	-104	91*
O=S(=O)(c1ccccc1C(F)(F)F)N1CCN(c2ncnc3sccc23)CC1	-5	-4	.	19	40	.
COC(=O)c1cc(NC(=O)c2cc(-c3ccc(OC)cc3)oc2C(F)(F)F)ccc1N1CCOCC1	-3	5	0	34	26	.
O=[N+]([O-])c1cc(Br)cc(C=Nc2ccc3c(c2)OCO3)c1O	-5	6	0	75*	3	52*
Cc1nn(-c2ccccc2)c2c1C(c1cccs1)C(C#N)=C(N)O2 (stereo not given)	0	-9	-5	75*	-1	7
CCCCCCCCCCCC1N=C(N)NC(CCCO)=C1C(=O)OC (stereo not given)	.	0	.	79*	-147	2
COc1ccccc1C(=O)Nc1ccccn1	-5	1	0	0	-3	.
COc1ccccc1/C=N/NC(=O)c1ccc(Cn2nc([N+](=O)[O-])cc2C)cc1	-3	-2	-4	65*	12	0	MPTP abs DR=>100;MPTP cs DR=>80
COC(=O)c1scc(S(=O)(=O)C(C)C)c1N/N=C(\C#N)C(=O)c1ccc(Cl)cc1	-3	5	-19	73*	-1	78*
CC(C)OC(=O)NC(C)(C)COC(=O)Nc1cccc(Cl)c1	-2	-1	-24	82*	3	96*
O=C(NNc1nc(-c2ccc(Br)cc2)cs1)c1ccco1	-7	-2	8	1	-5	.
CCOc1cccc(CN2CCC(Oc3ccc(C(=O)N4CCCC4)cc3)CC2)c1O	.	.	.	2	-5	.
CCC(C(=O)OCC(=O)Nc1c(Cl)cccc1Cl)c1ccccc1 (stereo not given)	-1	1	-23	1	2	.
CCN(CC)S(=O)(=O)c1ccc(S(=O)(=O)Nc2ccc3c(c2)oc2ccccc23)cc1	-6	24*	-3	60*	40	84*
O=C(CCc1nc(-c2ccccc2F)no1)Nc1ccc(Oc2ccccc2)cc1	-4	2	-8	107*	25	94*
O=C(NNC(=O)c1ccccn1)c1cccc([N+](=O)[O-])c1	-5	2	0	-1	-4	.
O=[N+]([O-])c1nccn1CCCCCCN1CCOCC1	.	.	.	-1	2	.
Cn1nccc1C(=O)NC1CCCc2c1cnn2-c1ccc(C(C)(C)C)cc1 (stereo not given)	-7	16*	-28	98*	7	103*
O=C(NCc1ccncc1)Nc1cccc([N+](=O)[O-])c1	-1	-6	8	91*	13	73*
Nc1cc2c(cc1Cl)-c1ccccc1C2	.	3	.	-1	12	.
CCOC(=O)c1c(CN2CCN(CCO)CC2)n(C)c2cc(Br)c(OC)cc12	-4	-1	5	68*	-7	-10	MPTP abs DR=i;MPTP cs DR=>80
CCOC(=O)[C@]12CCCC=C1N(Cc1cccc3ccccc13)C(=O)[C@H](CC(=O)N1CCN(C(=O)C3CC3)CC1)C2	.	.	.	0	-1	.
Clc1ccc2c(NCc3ccccc3)ccnc2c1	-4	-2	-15	88*	-1	83*
Cc1ccc(S(=O)(=O)N(CC(=O)Nc2ccc(Cl)c([N+](=O)[O-])c2)C2CCCCC2)cc1	0	11*	-8	91*	43	81*
